Source: PubChem BioAssay (Tox21)
Records with an inconclusive call do not appear. Unmarked numbers belong to inactive results. Calls come from the whole dose curve; as a rule, active = well fitted activation curve with a large enough effect in the signal ratio in the repeat runs (not every such curve was filed as active); inconclusive = weak or mixed curves; inactive = flat fitted curve, though single readings scatter; the % refers to the signal ratio.

Assay: qHTS assay to identify small molecule agonists of H2AX (AID 1224845)
Conditions: CHO-K1 phospho-H2AX Ser139 HTRF, 3 h; series mostly up to 154 µM; activation (H2AX phosphorylation): at the top concentration
Procedure, shortened: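 Wild-type CHO-K1 cells, plated overnight, exposed 3hr at 37C to 15 concentrations (0.76% DMSO final). Lysed, then HTRF anti-pH2AX (S139) cryptate and anti-H2AX-d2 antibodies, 24 hr room temperature; 665/620 nm emission read.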
% is set by controls: 0 for no effect and ±100 for the full control effect.

SMILES | activation (H2AX phosphorylation)
O=C(NCC1CN(c2ccc(N3CCOCC3=O)cc2)C(=O)O1)c1ccc(Cl)s1 (stereo not given) | -3.33% [at 70.9 µM]
CC(COCCO)OCCO (stereo not given) | 0.762%
CCC(C)(C)CC | -4.69%
CCN(CC)CCNc1ccc(CNC=O)c2sc3ccc(OC)cc3c(=O)c12 | 10.5%
CC[N+](C)(CC)CCOC(=O)C(O)(c1ccccc1)C1CCCCC1 (stereo not given) | -2.79% [at 70.9 µM]
CN1CCC(N(Cc2cccs2)c2ccccc2)CC1 | 0.698% [at 70.9 µM]
C=C(C)C(=O)OCC | -1.62%
C[N+]1(CC2COC(c3ccccc3)(C3CCCCC3)O2)CCCCC1 (stereo not given) | -1% [at 70.9 µM]
NCCCN1CCOCC1 | -1.38%
CC(=O)[O][Al] | 0.0193%
NC(=O)C(c1ccccc1)(c1ccccc1)[C@@H]1CCN(CCc2ccc3c(c2)CCO3)C1 | 0.377% [at 70.9 µM]
CC(=O)[O][Al][O]C(C)=O | -0.627%
CCCCOC(=O)CCCCCCCC(=O)OCCCC | -2.5%
CCCCC(CC)COC(=O)CCCCCCCCC(=O)OCC(CC)CCCC (stereo not given) | -2.04%
CN(C)CCOC(c1ccccc1)c1ccc(Br)cc1 (stereo not given) | -5.27% [at 70.9 µM]
O=C(OCCCCCCOC(=O)c1ccccc1)c1ccccc1 | 0.454%
C[Si](C)(CCCN)O[Si](C)(C)CCCN | 1.04%
CCC(C)O (stereo not given) | 0.689%

SMILES | activation (H2AX phosphorylation)
Nc1cccc([N+](=O)[O-])c1 | -1.47%
NS(=O)(=O)c1ccc(N2CCCCS2(=O)=O)cc1 | 0.689% [at 70.9 µM]
Cc1ncc(CO)c(C=O)c1O | 0.0007% [at 70.9 µM]
OC[C@H]1O[C@@H](OCCc2ccc(O)cc2)[C@H](O)[C@@H](O)[C@@H]1O | 4.28% [at 70.9 µM]
Nc1ccc([N+](=O)[O-])c(C(F)(F)F)c1 | 0.964% [at 70.9 µM]
O=C(O)c1nc(Cl)c(Cl)c(Cl)c1Cl | 2.69%
CC(C)OC(=O)C(C)N(C(=O)c1ccccc1)c1ccc(F)c(Cl)c1 (stereo not given) | -2.4%
C[C@@H](c1ncncc1F)C(O)(Cn1cncn1)c1ccc(F)cc1F (stereo not given in full) | -7.54% [at 70.9 µM]
OC(C#CCN1CCCC1)(c1ccccc1)c1ccccc1 | -1.02% [at 70.9 µM]
CCC(Cl)CCC(Cl)C(Cl)CC(Cl)C(Cl)C(Cl)CCl (stereo not given) | -0.774%
O=[N+]([O-])c1ccc(NCCO)c(OCCO)c1 | 0.315%
CC(C)(O)c1ccc(CNC(=O)c2cccnc2Oc2ccc(F)cc2)cc1 | 1.78%
CC(CSC(=O)c1ccccc1)C(=O)N1C[C@@H](Sc2ccccc2)C[C@H]1C(=O)O (stereo not given in full) | 0.449% [at 31.6 µM]
CCCCC/C=C\C/C=C\CCCCCCCC(=O)NC(C)c1ccccc1 (stereo not given) | -2.16% [at 70.9 µM]
CN1Cc2cc(C(=O)N3CCC(C4CCNCC4)CC3)ccc2NC(CC(=O)O)C1=O (stereo not given) | -1.62% [at 70.9 µM]
COc1cc2nc(N(C)CCCNC(=O)C3CCCO3)nc(N)c2cc1OC (stereo not given) | -0.801% [at 70.9 µM]
COC(C)(C)CCO | 1.26%
